From PubChem
An excerpt weighted towards active compounds, which were near 3.4% of everything screened.
PLCg1 inh – blocks human PLC-gamma1 enzyme activity | P19174 | purified PLC-gamma1, fluorogenic substrate, fluorescence | inhibition, % at 12.2 µM | hit rate 0.84% among 370,000 | AID 720700; in the data active = inhibition above about 9.5%
ADAM17 inh – inhibits human ADAM17; hit rate 0.83% among 370,000; inhibition, % at 6.95 µM; recombinant ADAM17, EDANS/DABCYL FRET peptide cleavage; P78536;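 active = inhibition above the mean of compounds lying between control limits plus 3 SD, set per campaign, cut at about 8.5% in these data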;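 also: 0% = DMSO-only wells as the low control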
proKLK7 act – activates the human kallikrein-7 zymogen; P49862; purified proKLK7, EDANS-DABCYL substrate fluorescence; 100% is mature enzyme control, 0% vehicle; activation, % at 7 µM; hit rate 0.9% among 370,000;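 active = activation above the mean of all tested compounds plus 3 SD, computed per campaign excluding outliers beyond control limits, cut at about 13% in these data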
PLC-beta3 inh – blocks human PLC-beta3 enzyme activity. Q01970. Purified PLC-beta3, fluorogenic substrate, fluorescence. inhibition, % at 12.2 µM. hit rate 0.18% among 370,000. AID 720704;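 also: 0% = median of compound wells on plate and 100% = full blocker control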
HGIII-sPLA2 inh – Blocks human group III sPLA2 activity | hit rate 0.56% among 370,000 | inhibition, % at 12.2 µM | AID 743126 | Q9NZ20 | QFRET BODIPY PC-A2 liposome hydrolysis, fluorescence;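 active = inhibition above mean plus 3 SD of compounds lying within the high and low control bounds, cut at about 19% in these data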;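 also: 0% = median of test compound wells and 100% = no enzyme DMSO wells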
Target sequence (Q9NZ20 whole entry, looked up): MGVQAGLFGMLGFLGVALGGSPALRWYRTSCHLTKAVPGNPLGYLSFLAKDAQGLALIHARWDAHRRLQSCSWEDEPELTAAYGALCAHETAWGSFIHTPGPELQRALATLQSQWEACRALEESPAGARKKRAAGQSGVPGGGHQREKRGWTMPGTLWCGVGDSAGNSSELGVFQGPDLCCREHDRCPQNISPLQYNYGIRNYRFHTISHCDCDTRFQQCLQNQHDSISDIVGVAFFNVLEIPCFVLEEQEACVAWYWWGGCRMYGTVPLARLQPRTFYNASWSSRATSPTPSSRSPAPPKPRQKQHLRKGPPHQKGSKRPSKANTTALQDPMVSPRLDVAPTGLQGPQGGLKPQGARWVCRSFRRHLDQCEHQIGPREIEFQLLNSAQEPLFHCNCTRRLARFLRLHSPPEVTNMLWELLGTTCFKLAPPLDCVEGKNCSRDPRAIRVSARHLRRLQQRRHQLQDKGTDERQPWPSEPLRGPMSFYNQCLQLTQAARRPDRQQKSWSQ
ADAM10 inh – inhibits human ADAM10. O14672. inhibition, % at 7 µM. recombinant ADAM10, EDANS/DABCYL FRET peptide cleavage, 3 h. hit rate 0.62% among 370,000. AID 720582;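 active = inhibition above a per-campaign cutoff equal to the mean of compounds falling between control-based bounds plus 3 SD, cut at about 20% in these data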;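 also: 0% = DMSO wells while the 100% control is not disclosed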
PLCg1 ctr – PLC-gamma1 inhibition, counter-screen for PLC-beta3 hits. shares compounds with PLCg1 inh. purified PLC-gamma1, fluorogenic substrate, fluorescence. inhibition, % at 12.3 µM. hit rate 3.1% among 3,300; in the data active = inhibition above about 9.5%
PLCbeta3 conf – confirmation of human PLC-beta3 inhibitors | hit rate 1% among 3,300 | inhibition, % at 12.3 µM | purified PLC-beta3, fluorogenic substrate fluorescence | shares compounds with PLCg1 inh
* hit, by the source's call; . = no result shown. Rule as the data show it, unless noted: active = inhibition above about 11%; inactive = the rest.

SMILES	PLCg1 inh	ADAM17 inh	proKLK7 act	PLC-beta3 inh	HGIII-sPLA2 inh	ADAM10 inh	PLCg1 ctr	PLCbeta3 conf
CCC(C)NC(=O)CSc1nc2c(sc3ccccc32)c(=O)n1CCCN1CCOCC1 (configuration not stated)	9.9*	-5.1	-0.3	3.1	8.5	-13.3	-2.9	0.2
Cc1ccc(C(C)C)cc1S(=O)(=O)NCc1cccnc1	9.9*	1.6	-0.1	3.3	-3.8	8.9	-5.9	-3.6
Cc1cccc(NS(=O)(=O)c2ccc(C(=O)N3CCN(c4ccccc4O)CC3)cc2)c1C	-0.1	6.0	0.8	-7.5	-35.0	9.9	.	.
CC(C)CNC(=O)c1cc([N+](=O)[O-])ccc1N1CCOCC1	10.5*	2.6	-0.1	5.0	7.6	3.2	-8.9	-5.3
Cc1ccc(N(CC(O)Cn2c3ccccc3c3ccccc32)S(C)(=O)=O)cc1 (configuration not stated)	0.3	5.1	0.4	1.1	-39.2	19.4	.	.
Cn1c(O)c(/C=N/NC(=O)c2cc3ccccc3cc2O)c2ccccc21	-48.7	-2.2	-2.2	-79.5	0.5	-5.3	.	.
C=CCN(CC#Cc1cccnc1)Cc1ccc(OC)cc1OC	-2.5	-3.3	-0.1	-1.8	5.3	-8.8	.	.
C[C@@H]1Cc2cc(O)c(O)c(O)c2C(=O)O1	-4.5	-3.3	0.9	-2.4	-1.5	2.3	.	.
COC(=O)c1sc2ccccc2c1-n1cccc1C(=O)C(=O)Nc1ccccc1	0.3	3.1	-1.0	1.6	-3.1	12.9	.	.
CCn1c(COc2ccccc2C)nnc1SCC(=O)N1CCCCC1	14.3*	-2.2	0.2	1.3	4.7	-12.9	-3.1	-2.4
C/C(=N\Nc1ccc([N+](=O)[O-])cc1[N+](=O)[O-])C(C)(C)C(C(=O)O)C(=O)O	10.7*	2.1	0.3	5.3	6.3	6.8	-3.3	0.8
COC(=O)CCC(C)C1CCC2C3CCC4CC(O)CCC4(C)C3=CC(=O)C12C (configuration not stated)	2.3	4.7	0.5	11.1*	-10.6	-3.0	-3.8	-2.9
Brc1ccc(CSc2nnc(SCc3ccccc3)s2)cc1	-0.1	-0.8	0.9	0.8	6.8	-7.3	.	.
COc1cc(-n2c(C)nc3cc(C(=O)N4CCCC4)ccc32)cc(OC)c1OC	-5.3	-2.4	-0.3	-1.0	-2.6	-8.8	.	.
N=C(N)SCc1cn(-c2ccccc2)nc1-c1ccc(Br)cc1	9.5*	-0.3	0.4	4.9	12.2	2.2	7.2	1.3
Cc1ccc(Nc2ncnc(N)n2)cc1C	10.2*	1.9	0.3	5.5	4.2	4.6	-6.3	0.8
O=C(Nc1ccccc1Br)C(=O)N1CCCC1	1.4	-4.0	-0.5	0.4	2.5	-6.4	.	.
O=C(NNC(=S)NC(=O)c1ccccc1[N+](=O)[O-])c1ccc(Cl)cc1Cl	0.9	-3.8	-0.3	0.1	13.6	8.8	.	.
Cc1ccc(CN2CCN(/N=C/c3ccc(C(F)(F)F)cc3)CC2)cc1	10.2*	4.6	0.9	9.8	10.4	3.7	-3.5	-1.2
O=C(O)c1cc(S(=O)(=O)NCC2COc3ccccc3O2)ccc1Cl (configuration not stated)	-0.6	-1.1	-0.3	-1.2	-3.8	-4.1	.	.
CCOC(=O)C1CCN(C(=O)c2cc(C)n(C(C)(C)C)n2)CC1	10.6*	5.0	-0.3	-2.6	0.1	12.3	-1.6	-0.5
O=C(Nc1cccc2ccccc12)c1ccccc1	10.2*	1.7	-0.1	1.2	-5.2	13.7	-70.8	-1.7
CC(NC(=S)NC(=O)c1cccs1)c1ccccc1 (configuration not stated)	-0.3	0.7	-0.1	2.3	8.3	7.4	.	.
O=C(NC1CCCCCCC1)c1ccco1	11.2*	3.9	-0.6	7.8	6.6	1.6	-0.6	0.8
CC(=O)c1cnc2sccn2c1=O	13.6*	-11.0	-0.5	10.5	10.3	-22.9	-4.7	-2.1
CC(=O)N(C)c1ccc(OCC(O)COc2ccc(N(C)C(C)=O)cc2)cc1	2.6	-0.6	0.0	-0.9	13.1	-5.2	.	.
COc1ccc(N(C)C(=O)CCS(=O)(=O)c2cccc3nonc23)cc1	7.9	6.2	-0.5	11.4*	4.3	8.0	-3.5	-0.1
